In the library only some 1.1% were active in any assay of this set; here they are far more common.
SRC3 inh = inhibitors of human steroid receptor coactivator 3 (SRC3) | HEK293 GAL4-SRC3 luciferase reporter, luminescence | inhibition, % at 3.6 µM | 0.17% of 360,000 active | AID 588352;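 active means inhibition above a per-campaign cutoff, the mean of all compounds plus 3 SD, cut at about 60% in these data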;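 further: 0% = DMSO-treated cells and 100% = gossypol-treated cells at 36 µM; higher means less SRC3-driven luciferase light from the GAL4 reporter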
SRC2 inh = human SRC2 (NCOA2) inhibition | AID 651957 | 0.17% of 370,000 active | inhibition, % at 9 µM | HEK293 GAL4-SRC2 luciferase reporter, luminescence | Q15596;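 active means inhibition above the mean inhibition of all tested compounds plus 3 SD, set per campaign, cut at about 52% in these data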;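 further: 0% = DMSO treated cells and 100% = cells given Gossypol at 36 µM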
NR2F2 inh = blocks human COUP-TFII nuclear receptor; HEK293T NGFI-A luciferase reporter, luminescence; inhibition, % at 8.6 µM; 0.7% of 370,000 active;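 active means inhibition above a per-plate cutoff, mean inhibition of test wells between control levels plus 3 SD, cut at about 38% in these data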;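 further: cells cotransfected with COUP-TFII expression vector driving the NGFI-A reporter; 0% = median of COUP-TF2 test wells and 100% = reporter-only cells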
SRC1 inh = inhibitors of human steroid receptor coactivator 1 (SRC1). 0.12% of 360,000 active. HEK293 GAL4-SRC1 luciferase reporter, luminescence. inhibition, % at 3.6 µM. Q15788;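 active means inhibition above the campaign mean plus 3 SD, with each screening campaign given its own cutoff, cut at about 60% in these data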;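 further: 0% = DMSO treated cells and 100% = gossypol at 36 µM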
GalR3 antagonist = blocks the human galanin receptor 3; O60755; HEK293 GalR3-CNG cAMP membrane potential fluorescence; galR3 body fused to GalR1 C-terminus; inhibition, % at 3 µM; 0.44% of 360,000 active;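 active means inhibition above the screen-wide average plus 3 SD, cut at about 13% in these data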;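 further: forskolin and galanin both at EC90 stimulate the cells; cAMP rise reported by CNG channel membrane potential dye signal; 0% = forskolin plus galanin with DMSO and 100% = forskolin alone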
LRH-1 inv ag = NR5A2 inverse agonism in reporter assay; inhibition, % at 3.6 µM; AID 602396; HEK293T StAR-luciferase reporter, LRH-1 transfected, 24 h; 0.13% of 360,000 active;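 active means inhibition above the mean inhibition of all tested compounds plus 3 SD, cut at about 73% in these data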;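 further: 0% = DMSO wells and 100% = reporter-only cells lacking LRH-1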
Target sequence (O00482 whole entry, looked up): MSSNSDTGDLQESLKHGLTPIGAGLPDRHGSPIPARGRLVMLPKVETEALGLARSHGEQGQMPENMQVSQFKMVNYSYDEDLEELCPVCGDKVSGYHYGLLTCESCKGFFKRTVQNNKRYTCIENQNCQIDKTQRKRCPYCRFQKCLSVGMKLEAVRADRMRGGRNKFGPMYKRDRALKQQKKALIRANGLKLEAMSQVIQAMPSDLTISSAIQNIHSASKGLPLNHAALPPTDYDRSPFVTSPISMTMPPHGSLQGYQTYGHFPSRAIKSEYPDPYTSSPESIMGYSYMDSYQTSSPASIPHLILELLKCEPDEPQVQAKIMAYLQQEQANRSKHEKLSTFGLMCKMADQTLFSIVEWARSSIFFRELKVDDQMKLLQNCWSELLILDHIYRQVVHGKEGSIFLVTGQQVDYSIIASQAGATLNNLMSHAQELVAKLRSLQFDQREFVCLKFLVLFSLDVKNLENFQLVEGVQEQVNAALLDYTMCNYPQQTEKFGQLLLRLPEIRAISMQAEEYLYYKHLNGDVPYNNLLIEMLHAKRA
GalR3 antag conf = confirmation of human galanin receptor 3 antagonists; HEK293 GalR3 CNG cAMP biosensor, membrane potential fluorescence; galR3 fused to GalR1 carboxy tail; challenged with forskolin and galanin at EC90; inhibition, % at 3 µM; AID 652245; shares compounds with GalR3 antagonist; 59% of 1,600 active;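 active means inhibition above the primary screen's cutoff, the mean inhibition of all screened compounds plus 3 SD, cut at about 13% in these data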;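 further: 0% = forskolin plus galanin and 100% = forskolin alone with DMSO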
HEK-CNG parental = acts as nonspecific agonist in parental HEK-CNG cells | shares compounds with GalR3 antagonist | HEK293-CNG parental cells, cAMP membrane potential fluorescence; normalised: DMSO wells 0%, forskolin wells 100% | activation, % at 3 µM | 10% of 1,600 active; in the data active means activation above about 1.3%
Starred values were filed as active, the others as inactive.

For COCCCn1c(-c2ccc(OC)cc2)nc2c1c(=O)[nH]c(=O)n2Cc1ccccc1 the results were SRC3 inh -8, SRC2 inh 13, NR2F2 inh 7, SRC1 inh 8, GalR3 antagonist 14*, LRH-1 inv ag 5, GalR3 antag conf 13 and HEK-CNG parental 0.
`O=C(COC(=O)c1cccnc1)Nc1ccc2c(c1)OCO2` gave SRC3 inh 14, SRC2 inh 7, NR2F2 inh 5, SRC1 inh 5, GalR3 antagonist 14*, LRH-1 inv ag -17, GalR3 antag conf -1 and HEK-CNG parental 0.
For CC1(C)Cc2ccccc2-c2nc3ccccc3c(=O)n21 the results were SRC3 inh 2, SRC2 inh 10, NR2F2 inh -17, SRC1 inh 20, LRH-1 inv ag 2, GalR3 antag conf 3 and HEK-CNG parental 0.
`Cc1oc2c(C)c3oc(=O)c(CCC(=O)N4C[C@H]5C[C@@H](C4)c4cccc(=O)n4C5)c(C)c3cc2c1C` gave SRC3 inh 18, SRC2 inh 1, NR2F2 inh -40, SRC1 inh 3, GalR3 antagonist 15*, LRH-1 inv ag -5, GalR3 antag conf 7 and HEK-CNG parental 0.
`CC(/C=N\NC(=O)Cn1c(C)nc2ccccc21)=C\c1ccccc1` gave SRC3 inh 19, SRC2 inh 19, NR2F2 inh 37, SRC1 inh 8, GalR3 antagonist 70*, LRH-1 inv ag 8, GalR3 antag conf 8 and HEK-CNG parental 0.
Screening OCCNCCOc1ccccc1F returned SRC3 inh 10, SRC2 inh 2, NR2F2 inh -1, SRC1 inh 11, GalR3 antagonist 13*, LRH-1 inv ag 0, GalR3 antag conf 0 and HEK-CNG parental 0.
CC(C)N1Cc2nnn(Cc3ccccc3)c2-c2cc(N3CCCC3)ccc2S1(=O)=O was read as SRC2 inh 8 and NR2F2 inh -13.
For CN1Cc2nnn(CC3CCCCC3)c2-c2ccccc2S1(=O)=O the results were SRC2 inh -4 and NR2F2 inh -12.
For CCOC(=O)C1(Cc2cccc(OC)c2)CCN(CCO)CC1 the results were SRC3 inh -16, SRC2 inh -21, NR2F2 inh 7, SRC1 inh -3, GalR3 antagonist 18*, LRH-1 inv ag 0, GalR3 antag conf 9 and HEK-CNG parental 1.
Screening C#CCNC(=O)C[C@H]1C[C@@]2(C(=O)OC)C(=C[C@H](C(C)(C)C)O[C@@H]2C)N(Cc2ccco2)C1=O returned SRC2 inh -25 and NR2F2 inh -6.
COc1cc(C(=O)O/N=C(\N)c2ccccn2)cc(OC)c1OC was read as SRC3 inh -4, SRC2 inh -6, NR2F2 inh -7, SRC1 inh -8, GalR3 antagonist -6 and LRH-1 inv ag -13.
`COc1ccc(NC(=O)C(c2ccc(C)cc2)N(C)C(=O)c2ccc(=O)[nH]c2)cc1` (stereo unspecified) gave SRC3 inh -9, SRC2 inh 5, NR2F2 inh -17, SRC1 inh -7, GalR3 antagonist 13*, LRH-1 inv ag -4, GalR3 antag conf 8 and HEK-CNG parental 0.
CCN(CC)S(=O)(=O)c1ccc(/C=C/C(=O)O)cc1 was read as SRC3 inh 3, SRC2 inh 23, NR2F2 inh 3, SRC1 inh 1, GalR3 antagonist -3 and LRH-1 inv ag 0.
For NNC(=O)c1cc2ccccc2cc1O the results were SRC3 inh 62*, SRC2 inh 71*, NR2F2 inh 27, SRC1 inh 55, GalR3 antagonist 0 and LRH-1 inv ag 25.
`COc1ccc(C(=O)OC(C)CN2CCOCC2)cc1OC` (stereo unspecified) gave SRC3 inh -51, SRC2 inh 10, NR2F2 inh 17, SRC1 inh 4, LRH-1 inv ag -9, GalR3 antag conf 3 and HEK-CNG parental 0.
Cc1cccc(-n2c(Cn3nc(C)c([N+](=O)[O-])c3C)n[nH]c2=S)c1 was read as SRC3 inh -14, SRC2 inh -4, NR2F2 inh -18, SRC1 inh -1, GalR3 antagonist 17*, LRH-1 inv ag -1, GalR3 antag conf 5 and HEK-CNG parental 0.
Screening CCN(CC)c1ccc2cc(-c3nc4ccccc4[nH]3)c(=O)oc2c1 returned SRC3 inh -31, SRC1 inh -35 and LRH-1 inv ag -42.
`O=C(CN1C(=O)CCC1=O)Nc1cccc2c1C(=O)NC2=O` gave SRC3 inh 3, SRC2 inh 2, NR2F2 inh -14, SRC1 inh -18, GalR3 antagonist 21*, LRH-1 inv ag 10, GalR3 antag conf 15* and HEK-CNG parental 0.
Screening CCOc1ccccc1C(=O)Nc1ccc(C(=O)NCC2COc3ccccc3O2)cc1 (stereo unspecified) returned SRC2 inh 5 and NR2F2 inh 7.
Screening Nc1ccc(Nc2nc(-c3cc4ccccc4oc3=O)cs2)cc1 returned SRC3 inh -76, SRC2 inh -55, NR2F2 inh -24, SRC1 inh -118, GalR3 antagonist -2 and LRH-1 inv ag -46.
`CCOc1ccc(Oc2c(Cl)cnn(Cc3cccc4ccccc34)c2=O)cc1` gave SRC2 inh 6 and NR2F2 inh 28.
Screening CCOC(=O)N1C(=O)C[C@](Sc2ccc(OC)cc2)(C(=O)N2CCN(c3ncccn3)CC2)[C@H]1c1ccc(OC)cc1 returned SRC2 inh 7 and NR2F2 inh -5.
Screening COc1ccc(NC(=O)c2ccccc2[N+](=O)[O-])cc1 returned SRC3 inh -8, SRC2 inh -15, NR2F2 inh -1, SRC1 inh -13, GalR3 antagonist -9 and LRH-1 inv ag -38.
For CCCOC(=O)CCCC[C@H]1SC[C@@H](NC(=O)OC)[C@H]1NC(=O)OC the results were SRC3 inh 8, SRC2 inh -2, NR2F2 inh 0, SRC1 inh 14, GalR3 antagonist 14*, LRH-1 inv ag 2, GalR3 antag conf 5 and HEK-CNG parental 0.
Screening COc1ccc(-n2cc(COC(=O)NCCc3c[nH]c4ccccc34)nn2)cc1 returned SRC2 inh 18 and NR2F2 inh -1.

Screening results from PubChem.
